Compounds without any hit were thinned out: in the full panel of roughly 83,000, 20% have a hit.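 For each line, cells grew in 96-well plates with the test compound present at a single concentration for 48 hours.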 The source made the active and inactive calls. The calls were made as follows: active = growth percent below 10; inactive = the rest.
Key:
Experiment in all cases: NCI-60 one-dose screen, 48 h (100 = growth as untreated, 0 = no growth, -100 = all killed)
Conditions in all cases: 10 µM unless noted
[1] = tested on: NCI-H23 lung
[2] = tested on: NCI-H226 lung
[3] = tested on: NCI-H322M lung
[4] = tested on: HOP-62 NSCLC
[5] = tested on: NCI-H460 lung
[6] = tested on: HOP-92 NSCLC
[7] = tested on: NCI-H522 lung
[8] = tested on: A549/ATCC NSCLC
[9] = tested on: 786-0 renal
[10] = tested on: COLO 205 colon
[11] = tested on: DU-145 prostate
[12] = tested on: K-562 leukemia
[13] = tested on: MALME-3M melanoma
[14] = tested on: MDA-MB-231 breast
[15] = tested on: RXF 393 renal
[16] = tested on: SF-268 CNS
[17] = tested on: SF-295 CNS
[18] = tested on: SF-539 CNS
[19] = tested on: UACC-257 melanoma
[20] = tested on: M14 melanoma

Measured: growth

CCCCCCCCCCCCCCCCCCOc1ccccc1COP(=O)(O)OOCC[N+](C)(C)C
active: [1] 1.55% | [4] 3.04% | [6] -27.7% | [9] 9.57% | [10] -30.3% | [11] 9.26% | [12] 1.4% | [13] -12.3% | [14] -40.7% | [15] -64.7% | [18] 7.74% | [20] -29.1%
inactive: [2] 42% | [3] 87.6% | [5] 37.1% | [7] 21% | [8] 35.1% | [16] 10.6% | [17] 27.2% | [19] 11.5%

CC[CH2][Sn]([Cl])([Cl])[CH2]CC
inactive: [1] 76.9% | [2] 86.4% | [3] 131% | [4] 82.4% | [5] 107% | [6] 110% | [8] 99.3% | [9] 73.8% | [10] 44.2% | [11] 106% | [12] 30.6% | [13] 21% | [14] 81.6% | [15] 51.1% | [16] 83.2% | [17] 96.1% | [18] 80.4% | [19] 67% | [20] 83.4%
active: [7] -87.2%

OCCNC(Cc1ccccc1)c1ccc2c(c1)OCO2 (stereo not given)
inactive: [1] 100% | [2] 96.5% | [3] 98.4% | [4] 77.7% | [5] 106% | [6] 73.1% | [7] 67.5% | [8] 90.8% | [9] 95.5% | [10] 91% | [11] 101% | [12] 84.1% | [13] 90.8% | [14] 98.7% | [15] 109% | [16] 97.9% | [17] 90% | [18] 104% | [19] 90.1% | [20] 88.5%

O=C1C(N2CC2)=C(N2CC2)C(=O)C(N2CC2)=C1N1CC1
inactive: [6] 41.4% | [12] 29.2% | [14] 93.3% | [16] 19.9%
active: [1] -70% | [2] -63.6% | [3] 3.77% | [4] -17% | [5] -30.9% | [7] -53.3% | [8] 6.45% | [9] -76.2% | [10] -100% | [11] -15.5% | [13] -67.5% | [15] -73.4% | [17] -17.9% | [18] -67.1% | [19] -44.1% | [20] -82.4%

COc1ccc(C(=O)c2cc(OC)c(OC)c(OC)c2)cc1OC(C)=O
inactive: [1] 31% | [2] 102% | [3] 42% | [4] 25.2% | [6] 50.9% | [7] 10.3% | [8] 22.4% | [9] 26.5% | [10] 16.3% | [12] 10.4% | [13] 78% | [14] 33.8% | [15] 49.3% | [16] 41.9% | [17] 15.4% | [19] 55.7%
active: [5] 7.92% | [11] 4.78% | [18] 6.23% | [20] 4.11%

CC(=O)Nc1nc2c(s1)CC[C@@]1(C)C2=CC[C@H]2[C@@H]3CC[C@H](O)[C@@]3(C)CC[C@@H]21
inactive: [1] 73.3% | [2] 89.9% | [3] 79.8% | [4] 67.1% | [5] 27.3% | [6] 84.7% | [7] 51.6% | [8] 56% | [9] 35.7% | [10] 72.2% | [11] 81.7% | [12] 17.5% | [13] 56.9% | [14] 81.5% | [15] 23.5% | [16] 73.4% | [17] 36.4% | [19] 82% | [20] 36%
active: [18] 8.5%

CCCCCCCCC(CO)NCCc1ccccc1 (stereo not given)
inactive: [1] 105% | [2] 98.6% | [3] 88.8% | [4] 98% | [5] 102% | [6] 77.9% | [7] 73.7% | [8] 83.7% | [9] 102% | [10] 107% | [11] 102% | [12] 80.7% | [13] 109% | [14] 93.1% | [15] 136% | [16] 99.7% | [17] 98.1% | [18] 115% | [19] 85.7% | [20] 92.5%

C=CC[Se]C(=O)c1ccccc1OC(C)=O
active: [1] -21.6% | [3] -17% | [4] -7.57% | [5] -13.4% | [8] 0.797% | [9] -7.14% | [11] 1.76% | [14] -25.5% | [15] -21% | [17] -29.4% | [18] -82.4% | [19] 5.44% | [20] -6.78%
inactive: [2] 28.1% | [6] 15.2% | [7] 47.1% | [10] 36% | [12] 46.8% | [13] 30.9% | [16] 27.1%

Reference: PubChem BioAssay (NCI)
